IL1B secr inh: blocks inflammasome-driven IL-1 beta release; THP-1 LPS/ATP IL-1B secretion, AlphaLISA, 16 h; hits give low values; activity change, % at 57.5 µM; hit rate 4.7% among 360,000; AID 743279; in the data active means activity change below about -50%; inconclusive means mostly about -30% to -49%; further: on the % scale 0 is the no-effect control and ±100 the full control effect
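THP-1 cells pretreated 1 hr with compounds (up to 57.5 uM final), then stimulated with LPS (250 ng/mL final) plus ATP (1.25 mM final); secreted IL-1B measured by AlphaLISA after 16 hr, decreased signal indicating inhibition.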
RORg inh: inhibitors of mouse ROR gamma transcriptional activity. P51450. Drosophila S2 Gal4-RORgamma UAS-luciferase reporter, 20 h. Potency, µM (highest dose often 53.6 µM), inactives show at the top dose activity change, negative = inhibition, actives largely listed as inhibitors. hit rate 5.4% among 310,000. AID 2551; further: potency means the concentration at half of the fitted maximal effect; on the % scale 0 is the no-effect control and ±100 the full control effect; nearly all actives have a fitted effect of over 60% in size
Target sequence (P51450 whole entry, looked up, the tested form may be a part): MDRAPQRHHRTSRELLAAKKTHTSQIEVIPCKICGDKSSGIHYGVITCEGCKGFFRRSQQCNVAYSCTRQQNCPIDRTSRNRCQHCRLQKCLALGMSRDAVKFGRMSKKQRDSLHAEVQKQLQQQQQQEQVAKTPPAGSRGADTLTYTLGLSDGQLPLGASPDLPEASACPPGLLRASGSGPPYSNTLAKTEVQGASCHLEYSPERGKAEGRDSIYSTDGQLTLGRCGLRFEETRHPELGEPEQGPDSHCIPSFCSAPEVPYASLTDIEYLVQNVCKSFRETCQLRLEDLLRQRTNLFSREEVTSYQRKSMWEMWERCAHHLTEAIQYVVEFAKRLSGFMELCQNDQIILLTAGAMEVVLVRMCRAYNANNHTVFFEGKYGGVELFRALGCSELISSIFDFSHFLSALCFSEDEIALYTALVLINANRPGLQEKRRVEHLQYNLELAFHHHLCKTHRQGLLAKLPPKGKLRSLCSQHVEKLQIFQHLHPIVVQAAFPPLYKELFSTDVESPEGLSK
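A Gal4/UAS one-hybrid system in insect cells: metallothionein-promoter Gal4–ROR gamma fusion plus Photinus luciferase reporter. Copper sulfate 700 uM final, 20 hr ambient incubation, luminescent detection after 10 min with reagent.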
MCF10A rereplic: DNA re-replication induction in MCF 10a cells. hit rate 2.9% among 350,000. MCF 10A DNA re-replication, Hoechst nuclear intensity, 48 h. Potency, µM (doses to about 46.1 µM), for inactives: at the highest dose activity, positive = re-replication, most hits filed as activators; further: potency means the concentration at half of the fitted maximal effect; % of control where 0% means no effect; nearly all actives have a fitted effect of over 50% in size
SW480 rerep: DNA re-replication induction in SW480 cells. hit rate 1.8% among 340,000. Potency, µM (series often up to 46.1 µM), without a hit: top-dose re-replication activation, most hits filed as activators. SW480 DNA re-replication, Hoechst DNA content imaging, 48 h; further: potency means the concentration at half of the fitted maximal effect; % of control where 0% means no effect; nearly all actives have a fitted effect of over 55% in size
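Per well, 250 cells were exposed to pinned compound for 48 hr. Nuclear DNA was visualised with Hoechst (40 min, 37 C) and total object intensity recorded by fluorescence scanning.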
VP16 counter: counter-screen for ROR gamma inhibitors: Gal4-VP16 reporter; Potency, µM (doses to about 53.6 µM), inactives show at the top dose activity, negative = inhibition, usual class: inhibitors; hit rate 3.5% among 310,000; Drosophila S2 Gal4-VP16 UAS-luciferase, luminescence, 20 h; AID 2546;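 further: Gal4-VP16 expression switched on by copper sulfate through the metallothionein promoter; potency means the concentration at half of the fitted maximal effect; on the % scale 0 is the no-effect control and ±100 the full control effect; nearly all actives have a fitted effect of over 50% in size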
An asterisk follows results filed as active; ? = inconclusive; nt = no result shown; [ ] = dose if it differs, or a comment. Compounds with a hit are over-represented: about 11% of the library has one in this group of screens. Unless noted, the call rests on the fitted dose curve; in most records, active means well fitted curve in the direction sought with a large enough effect; inconclusive means small, poorly fitted or top-dose-only effect, or another doubt; inactive means no such curve, though single readings can be large; an effect the other way counts as inactive or inconclusive.

SMILES	IL1B secr inh	RORg inh	MCF10A rereplic	SW480 rerep	VP16 counter
CCCCNC(=S)NNC(=O)c1ccncc1	9	?	-20%	-16%	-3%
Cc1ccc(-c2cc(C(=O)N/N=C/c3ccoc3)c3ccccc3n2)cc1	-5	7.1µM*	?	?	10µM*
CCOC(=O)C1(Cc2cccc(OC)c2)CCCN(C(=O)c2cc(C)on2)C1 (configuration not stated)	-16	2%	-1%	16%	?
NS(=O)(=O)c1ccc(NC(=S)NCCc2ccccc2)cc1	70	35%	10%	?	27%
Cc1cccc(Cc2cccc(C)c2O)c1O	-16	nt	?	1%	nt
Cc1ccc(Cn2c(O)c(N=NC(=S)Nc3ccccc3F)c3ccccc32)cc1	-6	4µM*	-10%	-170%	7.1µM*
O=S(=O)(Nc1cccc(S(=O)(=O)N2CCOCC2)c1)c1cccs1	9	nt	1%	1%	nt
O=S1(=O)CC(N2CCCC2)CN1Cc1cn(Cc2ccc(Cl)cc2)nn1 (configuration not stated)	14	nt	nt	nt	nt
COc1ccc(CNC(=S)Nc2ccc(F)c(Cl)c2)cc1	-22	7.1µM*	?	0%	?
COc1ccc(-n2nnnc2SCC(=O)N2CCOCC2)cc1	-5	32%	29%	-9%	-7%
Cc1cc(C)c2nc(/N=C(\N)NC(=O)Nc3ccccc3)nc(C)c2c1	-9	-3%	21µM*	9.2µM*	-21%
Cc1ccc2nc(NC(=O)c3ccco3)sc2c1	11	8.9µM*	?	0%	7.1µM*
COc1cc(/C=C/c2ccc3cccc(O)c3n2)cc(Cl)c1OC	-93*	0.79µM*	15µM*	4.6µM*	4.5µM*
O=C(NCc1cccnc1)/C(=C\c1ccc(-c2cccc(Cl)c2)o1)S(=O)(=O)c1ccccc1	-105*	?	7.3µM*	?	13µM*
CCc1nc(SCC(=O)Nc2ccccc2OC)c2c(C)c(C)sc2n1	?	25%	21µM*	14%	-16%
COc1cc2c(-c3ccc4[nH]ccc4c3)c(-c3ccc(C#N)cc3)oc(=O)c2cc1OC	9	nt	?	2%	nt
CCc1ccc(/C=N/NC(=O)c2cc(-c3ccncc3)nc3ccccc23)s1	38	2µM*	1µM*	3.7µM*	5.6µM*
COC1(C#CC2C=CC(OC(C)=O)C(COC(C)=O)O2)CCCCC1 (configuration not stated)	nt	25%[10 µM]	nt	nt	9%[10 µM]
Cc1cc(C(=O)N2CCN(S(=O)(=O)c3ccccc3C#N)CC2)c(C)o1	12	nt	1%	-4%	nt
CCOC(=O)c1cnc2ccc(OCC)cc2c1NCc1ccccc1	?	2.8µM*	21µM*	-2%	5µM*
O=C(CN(Cc1ccc(Cl)c(Cl)c1)S(=O)(=O)c1ccccc1)N/N=C\c1ccc2c(c1)OCO2	-20	-2%	19%	?	0%
COC(=O)[C@@H]1C[C@H]2CC[C@H](O)C[C@H]2N1Cc1ccc(N2CCOCC2)cc1	nt	1%	nt	nt	-6%
CCOc1cc(/C=C2/C(=O)ON=C2C)ccc1OCc1ccccc1	-20	?	?	?	?
CC(C)OC(=O)[C@@H]1CC[C@H](C)[C@@H](CCCC=O)O1	nt	-3%	nt	nt	3%
COC(=O)c1cccc(NC(=O)c2cnn(C)c2)c1	-7	nt	-1%	-11%	nt
O=C(Nc1nnc(-c2ccc3c(c2)CCCC3)o1)c1ccc(Cl)cc1Cl	0	1.6µM*	?	-9%	1.6µM*
COc1cccc(CN(C)C(=O)c2cc(S(=O)(=O)NC3CCCCC3)ccc2C)c1OC	-23	nt	1%	-4%	nt
O=C(Cc1csc(Nc2nc(=S)[nH]c3ccccc23)n1)NCCCN1CCN(c2ccccc2F)CC1	-99*	2µM*	7.3µM*	18µM*	10µM*
COc1ccc(OCCNC(=O)c2ccc3nc(C)c(N(C)C(=O)CCc4ccccc4)n3c2)cc1	-10	nt	nt	nt	nt

Assay outcomes (PubChem)
